# Experimental data published in PubChem BioAssay (EPA / NIEHS).
# Where “and” joins values, the source holds several entries; their conditions need not be identical. Equal entries are not always repeated. Records with an inconclusive call do not appear. Where a structure was tested more than once in an assay, its records may differ in their call. Calls of active or inactive are those of the source. Rule for the calls, unless noted: active = hit-call score of the fitted dose curve at least 0.9, where 1 is the maximum; inconclusive = response in the unintended direction; inactive = score below 0.9.
# Assays:
# [1] = read-out: Thyroid Hormone Responsive (THRSP), THRSP (gene 7069); experiment: LTEA_HepaRG_THRSP: Life Technologies and Expression Analysis (LTEA) Assay for Thyroid Hormone Responsive (THRSP) using HepaRG (AID 2283536; active = hit-call score of the fitted dose curve at least 0.9, where 1 is the maximum; inactive = score below 0.9); conditions: mRNA level, 48 h; actives raise or lower the signal
# Method in brief: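 Differentiated human HepaRG cells were exposed in duplicate for 48 h in serum-free induction medium to eight concentrations (top 100 uM, half-log steps, 0.5% DMSO). Expression was quantified by TaqMan qRT-PCR, normalized to ACTB, GAPDH and POLR2A, with bidirectional fitting against DMSO.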
# [2] = read-out: Cellular tumor antigen p53 (Homo sapiens) (UniProt P04637); experiment: LTEA_HepaRG_TP53: Life Technologies and Expression Analysis (LTEA) Assay for Tumor Protein P53 (TP53) using HepaRG (AID 2283537; active = hit-call score of the fitted dose curve at least 0.9, where 1 is the maximum; inactive = score below 0.9); conditions: mRNA level, 48 h; actives raise or lower the signal
# Method in brief: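 Differentiated HepaRG cells in serum-free induction medium exposed 48 h in duplicate to 8 half-log concentrations, top 100 uM, 0.5% DMSO. TP53 mRNA by TaqMan qRT-PCR (Fluidigm), normalized to ACTB, GAPDH, POLR2A; fitted bidirectionally versus DMSO.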
# [3] = read-out: UDP glucuronosyltransferase (UGT1A1), UGT1A1 (gene 54658); experiment: LTEA_HepaRG_UGT1A1: Life Technologies and Expression Analysis (LTEA) Assay for UDP glucuronosyltransferase (UGT1A1) using HepaRG (AID 2283538; active = hit-call score of the fitted dose curve at least 0.9, where 1 is the maximum; inactive = score below 0.9); conditions: mRNA level, 48 h; actives raise or lower the signal
# Method in brief: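 Human liver HepaRG cultures receive test chemical for 48 h, up to 100 uM in 0.5% DMSO, with phenobarbital induction controls. UGT1A1 mRNA is measured by qRT-PCR and normalized to ACTB, GAPDH and POLR2A.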
# [4] = read-out: UDP glucuronosyltransferase (UGT1A6), UGT1A6 (gene 54578); experiment: LTEA_HepaRG_UGT1A6: Life Technologies and Expression Analysis (LTEA) Assay for UDP glucuronosyltransferase (UGT1A6) using HepaRG (AID 2283539; active = hit-call score of the fitted dose curve at least 0.9, where 1 is the maximum; inactive = score below 0.9); conditions: mRNA level, 48 h; actives raise or lower the signal
# Method in brief: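 Expression was quantified by TaqMan qRT-PCR on Fluidigm arrays with ACTB/GAPDH/POLR2A normalization and bidirectional fitting against 0.5% DMSO. HepaRG cells (~100,000/well) were treated in duplicate for 48 h at eight half-log concentrations up to 100 uM in serum-free induction medium.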
# [5] = read-out: X-box binding protein 1 (XBP1), XBP1 (gene 7494); experiment: LTEA_HepaRG_XBP1: Life Technologies and Expression Analysis (LTEA) Assay for X-box binding protein 1 (XBP1) using HepaRG (AID 2283540; active = hit-call score of the fitted dose curve at least 0.9, where 1 is the maximum; inactive = score below 0.9); conditions: mRNA level, 48 h; actives raise or lower the signal
# Method in brief: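 XBP1 transcript by qRT-PCR (housekeeping-normalized: ACTB, GAPDH, POLR2A) after 48 h chemical treatment of HepaRG cells, 8-point half-log series topping at 100 uM, vehicle 0.5% DMSO. Gain and loss of signal fitted relative to DMSO.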
# [6] = LTEA_HepaRG_LDH_cytotoxicity: Cytotoxicity Assessment in the Life Technologies and Expression Analysis (LTEA) Assay (AID 2283563);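 for AC50: LDH activity released into spent culture medium as a marker of cell death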
# Method in brief: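 LDH release into culture medium read after 48 h chemical treatment of HepaRG cells. Duplicate wells, eight-point half-log series topping at 100 uM, 0.5% DMSO vehicle and baseline.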
# [7] = TOX21_p53_BLA_p2_viability: Viability Assessment in the Tox21 HCT-116 p53 Agonism Beta-lactamase Assay, Phase 2 (AID 2283591);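 note: compound exposure lasted 16 h at 37 °C; actives lower the ATP signal meaning cytotoxicity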
# Method in brief: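 HCT-116 p53-bla cells (4000/well) rested 5 h at 37C, then received compounds in DMSO (217-fold dilution) for 16 h at 37C, 5% CO2. After the CCF4 read, CellTiter-Glo was added; ATP luminescence was read after 30 min at room temperature.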
# [8] = biological target: Cellular tumor antigen p53 (Homo sapiens) (UniProt P04637); experiment: TOX21_p53_BLA_p2_ratio: Tox21 HCT-116 p53 Agonism Beta-lactamase Assay, Ratio, Phase 2 (AID 2283592)
# Method in brief: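 Gain-of-signal p53 agonism was scored from the beta-lactamase FRET ratio (460/530 nm, 405 nm excitation) in HCT116 cells treated 16 h at 37C, 5% CO2, with DMSO serving as negative control and baseline.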
# [9] = TOX21_p53_BLA_p3_viability: Viability Assessment in the Tox21 HCT-116 p53 Agonism Beta-lactamase Assay, Phase 3 (AID 2283593);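 note: cells exposed to compound for 16 h before reading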
# Method in brief: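 HCT-116 cells (4000/well) rested 5 h at 37C, then got DMSO compounds by pin tool (217-fold dilution) for 16 h at 37C, 5% CO2. After the bla read, CellTiter-Glo was added and luminescence read at 30 min, room temperature.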
# [10] = TOX21_p53_BLA_p4_viability: Viability Assessment in the Tox21 HCT-116 p53 Agonism Beta-lactamase Assay, Phase 4 (AID 2283597);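 note: hits lower the luminescence signal meaning cytotoxicity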
# Method in brief: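 Following a 16 h exposure at 37C, the treated HCT116 wells were first read for the FRET ratio. They were then lysed with CellTiter-Glo, and ATP luminescence was recorded after 30 min at room temperature.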
# [11] = biological target: Cellular tumor antigen p53 (Homo sapiens) (UniProt P04637); experiment: TOX21_p53_BLA_p5_ratio: Tox21 HCT-116 p53 Agonism Beta-lactamase Assay, Ratio, Phase 5 (AID 2283599)
# Method in brief: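 HCT-116 cells carrying a p53-inducible beta-lactamase reporter were seeded at 4000 cells/well and dosed after 5 h with compound in DMSO (217-fold dilution). After 16 h at 37C, CCF4-AM substrate was added for 2 h, and the 460/530 nm emission ratio was scored as gain-of-signal versus DMSO.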
# [12] = TOX21_p53_BLA_p5_viability: Viability Assessment in the Tox21 HCT-116 p53 Agonism Beta-lactamase Assay, Phase 5 (AID 2283600)
# Method in brief: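 After the 460/530 nm beta-lactamase measurement, the wells received an ATP-detection luciferase reagent; signal was read 30 min later at RT. Compound treatment lasted 16 h on cells pre-incubated 5 h post-seeding.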
# [13] = biological target: Cellular tumor antigen p53 (Homo sapiens) (UniProt P04637); experiment: TOX21_p53_BLA_p4_ratio: Tox21 HCT-116 p53 Agonism Beta-lactamase Assay, Ratio, Phase 4 (AID 2283601)
# Method in brief: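 HCT116 cells carrying an inducible beta-lactamase reporter were plated at 4000 cells/well, rested 5 h, then exposed to compounds in DMSO (217-fold dilution) for 16 h at 37C. CCF4-AM substrate was loaded 2 h at room temperature; 460/530 nm emission ratio scored gain-of-signal versus DMSO.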
# [14] = Tanguay_ZF_120hpf_MORT_legacy: (Legacy) Oregon State University Tanguay Lab 120 Hour Post-fertilization zebrafish Assay for Mortality (AID 2283633);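 for AC50: fitted as increase in binary mortality versus DMSO negative control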
# Method in brief: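 Static waterborne exposure from 6 to 120 hpf at 28C of single dechorionated wild-type (5D) embryos per well, 0.64% DMSO final. Death recorded present/absent by brightfield at 24 and 120 hpf.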
# [15] = Tanguay_ZF_120hpf_YSE_legacy: (Legacy) Oregon State University Tanguay Lab 120 Hour Post-fertilization zebrafish Assay for Yolk Sac Edema (AID 2283634)
# Method in brief: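 Presence or absence of yolk sac edema was recorded at 120 hpf in surviving larvae. These were wild-type Tropical 5D embryos, chorion removed at 4 hpf, held in static exposure at 28C from 6 hpf with 0.64% DMSO vehicle.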
# [16] = Tanguay_ZF_120hpf_AXIS_legacy: (Legacy) Oregon State University Tanguay Lab 120 Hour Post-fertilization zebrafish Assay for Body Axis Malformation (AID 2283635)
# Method in brief: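 Binary scoring of axis defects at 120 hpf under brightfield, fitted positive versus DMSO. Tropical 5D embryos, chorion removed by pronase at 4 hpf, were singly exposed in sealed, dark plates at 28C from 6 hpf; DMSO 0.64% final.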
# [17] = Tanguay_ZF_120hpf_EYE_legacy: (Legacy) Oregon State University Tanguay Lab 120 Hour Post-fertilization zebrafish Assay for Eye Malformation (AID 2283636);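 note: binary presence or absence of eye malformation scored by brightfield in 120 hpf larvae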
# Method in brief: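 Dechorionated wild-type Tropical 5D zebrafish embryos were exposed statically from 6 hpf, one per well, to 120 hpf at 28C in sealed, foil-covered plates with 0.64% DMSO. Eye malformation was scored present/absent by brightfield microscopy against DMSO controls.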
# [18] = Tanguay_ZF_120hpf_SNOU_legacy: (Legacy) Oregon State University Tanguay Lab 120 Hour Post-fertilization zebrafish Assay for Snout Malformation (AID 2283637)
# Method in brief: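 Tropical 5D wild-type zebrafish embryos, dechorionated with pronase at 4 hpf, were exposed singly from 6 hpf to 120 hpf statically at 28C in 0.64% DMSO. Snout malformation was scored present/absent by brightfield microscopy, fitted against DMSO.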
# [19] = biological target: Cellular tumor antigen p53 (Homo sapiens) (UniProt P04637); experiment: TOX21_p53_BLA_p3_ratio: Tox21 HCT-116 p53 Agonism Beta-lactamase Assay, Ratio, Phase 3 (AID 2283596)
# Method in brief: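 HCT116 p53-bla cells (4000/well) given compound in DMSO (217-fold dilution) after 5 h, incubated 16 h at 37C. CCF4-AM substrate 2 h at room temperature; 460/530 nm emission ratio, gain fitted against DMSO.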
# [20] = ATG_XTT_Cytotoxicity: Cytotoxicity Assessment in the Attagene TRANS-FACTORIAL HepG2 Assay (AID 2283584)
# Method in brief: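 Viability endpoint from XTT after 24 h chemical exposure of reporter-transfected human HepG2 liver cells; signal loss fitted relative to DMSO negative control.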
# Cellular tumor antigen p53 (Homo sapiens), sequence (P04637 whole entry, looked up): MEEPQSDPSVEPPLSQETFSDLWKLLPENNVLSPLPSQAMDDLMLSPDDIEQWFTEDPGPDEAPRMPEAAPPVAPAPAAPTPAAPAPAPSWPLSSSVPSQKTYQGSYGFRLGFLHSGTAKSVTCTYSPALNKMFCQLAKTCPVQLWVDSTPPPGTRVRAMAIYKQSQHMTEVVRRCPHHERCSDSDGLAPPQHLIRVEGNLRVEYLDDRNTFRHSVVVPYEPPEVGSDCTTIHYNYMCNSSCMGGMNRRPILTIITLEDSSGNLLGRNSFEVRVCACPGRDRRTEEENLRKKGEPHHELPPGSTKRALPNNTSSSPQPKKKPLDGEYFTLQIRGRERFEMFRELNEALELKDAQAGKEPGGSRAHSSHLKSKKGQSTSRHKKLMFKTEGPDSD
smiles,measurement,setting,value
COc1ccc(OC(F)(F)F)cc1CN[C@H]1CCCN[C@H]1c1ccccc1,outcome,[1],inactive
same,AC50,[2],77.7 µM (active)
same,AC50,[3],83.8 µM (active)
same,AC50,[4],89.9 µM (active)
same,outcome,[5],inactive
same,AC50,[6],73.6 µM (active)
same,AC50,[7],69.3 µM (active)
same,outcome,[8],inactive
same,outcome,[9],inactive
same,AC50,[10],62.1 µM (active)
same,outcome,[11],inactive
same,outcome,[12],inactive
same,AC50,[13],82.3 µM (active)
same,AC50,[14],25 µM (active)
same,outcome,[15],inactive
same,outcome,[16],inactive
same,outcome,[17],inactive
same,outcome,[18],inactive
CC(=O)S[C@H](C(=O)N[C@H]1Cc2ccccc2[C@H]2CCC[C@@H](C(=O)O)N2C1=O)C(C)C,outcome,[1],inactive
same,outcome,[2],inactive
same,outcome,[3],inactive
same,outcome,[4],inactive
same,outcome,[5],inactive
same,outcome,[6],inactive
same,outcome,[8],inactive
same,outcome,[19],inactive
same,outcome,[11],inactive
same,outcome,[13],inactive
same,outcome,[14],inactive
same,outcome,[15],inactive
same,outcome,[16],inactive
same,outcome,[17],inactive
c1ccc2occc2c1,outcome,[1],inactive
same,outcome,[2],inactive
same,outcome,[3],inactive
same,outcome,[5],inactive
same,outcome,[6],inactive
same,outcome,[20],inactive
same,outcome,[7],inactive
same,outcome,[8],inactive
same,outcome,[9],inactive
same,outcome,[19],inactive
same,outcome,[10],inactive
same,outcome,[11],inactive
same,outcome,[12],inactive
same,outcome,[13],inactive
same,outcome,[14],inactive
same,outcome,[16],inactive
same,outcome,[17],inactive
O=Cc1ccccc1C=O,outcome,[1],inactive
same,outcome,[3],inactive
same,outcome,[4],inactive
same,outcome,[5],inactive
same,outcome,[6],inactive
same,outcome,[20],inactive
same,AC50,[14],4.42 µM (active)
same,outcome,[15],inactive
same,outcome,[16],inactive
same,outcome,[17],inactive
C=CCCCCCCCCCCCC,outcome,[1],inactive
same,outcome,[2],inactive
same,outcome,[3],inactive
same,outcome,[5],inactive
same,outcome,[6],inactive
same,outcome,[20],inactive
same,outcome,[8],inactive
same,outcome,[19],inactive
same,outcome,[11],inactive
same,outcome,[13],inactive
same,outcome,[14],inactive
same,outcome,[15],inactive
same,outcome,[16],inactive
same,outcome,[17],inactive
CCc1nc(N)nc(N)c1-c1ccc(Cl)cc1,AC50,[1],76.3 µM (active)
same,outcome,[2],inactive
same,outcome,[3],inactive
same,outcome,[5],inactive
same,AC50,[6],66.1 µM (active)
same,outcome,[20],inactive
same,AC50,[7],17.2 µM (active) and 11.8 µM (active)
same,outcome,[7],inactive
same,AC50,[8],58.9 µM (active) and 27 µM (active)
same,outcome,[8],inactive
same,AC50,[9],46.1 µM (active) and 18.5 µM (active)
same,outcome,[19],inactive
same,AC50,[10],18.3 µM (active) and 15.9 µM (active) and 10.4 µM (active)
same,outcome,[11],inactive
same,AC50,[12],15.3 µM (active)
same,outcome,[12],inactive
same,AC50,[13],47.9 µM (active)
same,outcome,[13],inactive
same,outcome,[14],inactive
same,outcome,[15],inactive
same,outcome,[16],inactive
CC(C)c1cccc(C(C)C)c1NC(=O)NS(=O)(=O)c1cc(C(C)(C)O)co1,outcome,[1],inactive
same,outcome,[2],inactive
same,outcome,[3],inactive
same,outcome,[5],inactive
same,outcome,[6],inactive
same,outcome,[13],inactive
same,outcome,[14],inactive
same,outcome,[15],inactive
same,outcome,[17],inactive
CCc1cc(C2=C(C(=O)O)N(c3ccccc3C(F)(F)F)S(=O)(=O)c3ccccc32)cc2c1OCO2,AC50,[1],87 µM (active)
same,AC50,[2],69.5 µM (active)
same,AC50,[3],1.73 µM (active)
same,outcome,[5],inactive
same,AC50,[6],74.1 µM (active)
same,AC50,[7],73.7 µM (active)
same,outcome,[8],inactive
same,outcome,[9],inactive
same,outcome,[19],inactive
same,AC50,[10],68 µM (active)
same,outcome,[11],inactive
same,outcome,[12],inactive
same,AC50,[13],75.1 µM (active)
same,outcome,[14],inactive
same,outcome,[15],inactive
same,outcome,[16],inactive
same,outcome,[17],inactive
